# Reference: PubChem BioAssay (NCI)
# Compounds without any hit were thinned out: in the full panel of roughly 83,000, 20% have a hit.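 48-hour exposure, single concentration, 96-well plates; percent growth endpoint where 0 means no net growth. Active: below 10.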 Values without a mark were called inactive. Activity calls are given as the source filed them.
# Assays:
# Test in all cases: NCI-60 one-dose screen, 48 h (100 = growth as untreated, 0 = no growth, -100 = all killed)
# Settings in all cases: 10 µM unless noted
# EKVX NSCLC = tested on: EKVX NSCLC
# SN12C renal = tested on: SN12C renal
# UO-31 renal = tested on: UO-31 renal
# ACHN renal = tested on: ACHN renal
# CAKI-1 renal = tested on: CAKI-1 renal
# A498 renal = tested on: A498 renal
# CCRF-CEM leukemia = tested on: CCRF-CEM leukemia
# MOLT-4 leukemia = tested on: MOLT-4 leukemia
# SR leukemia = tested on: SR leukemia
# RPMI-8226 leukemia = tested on: RPMI-8226 leukemia
# OVCAR-8 ovarian = tested on: OVCAR-8 ovarian
# OVCAR-5 ovarian = tested on: OVCAR-5 ovarian
# OVCAR-4 ovarian = tested on: OVCAR-4 ovarian
# SK-OV-3 ovarian = tested on: SK-OV-3 ovarian
# IGROV1 ovarian = tested on: IGROV1 ovarian
# OVCAR-3 ovarian = tested on: OVCAR-3 ovarian
# HS 578T breast = tested on: HS 578T breast
# NCI/ADR-RES ovarian = tested on: NCI/ADR-RES ovarian
# T-47D breast = tested on: T-47D breast
SMILES,growth (EKVX NSCLC) [%],growth (SN12C renal),growth (UO-31 renal),growth (ACHN renal),growth (CAKI-1 renal),growth (A498 renal),growth (CCRF-CEM leukemia),growth (MOLT-4 leukemia),growth (SR leukemia),growth (RPMI-8226 leukemia),growth (OVCAR-8 ovarian) [%],growth (OVCAR-5 ovarian) [%],growth (OVCAR-4 ovarian) [%],growth (SK-OV-3 ovarian),growth (IGROV1 ovarian),growth (OVCAR-3 ovarian),growth (HS 578T breast) [%],growth (NCI/ADR-RES ovarian),growth (T-47D breast)
CC(=O)Oc1ccccc1C(=O)Nc1cc(C(C)C)ccc1C,10.5,8.31% (active),-0.422% (active),10.1%,6.69% (active),-29.4% (active),14.6%,4.63% (active),-28.1% (active),1.78% (active),13.8,43.6,16.9,0.738% (active),25.5%,6.75% (active),19.7,9.16% (active),9.13% (active)
COc1cc2nc(-c3ccc(C)cc3)cc(OCCCNCC3CCCO3)c2cc1OC (stereo not given),73.4,57.3%,72%,65.7%,24.6%,46.9%,73.4%,71.9%,41.1%,24.1%,46.8,56.7,89.8,113%,49.1%,101%,84.3,54.8%,66%
COc1ccc(COc2ccc(/C=C3/C(=O)Nc4cc(Cl)ccc43)cc2)cc1,95.8,94.1%,79.4%,95.7%,88.3%,83.7%,6.11% (active),108%,109%,89.9%,96.3,96.2,93.5,107%,92.4%,102%,89,94.4%,90.2%
COC1CCN(Cc2ccc3c(NNC(=O)c4cnccn4)nc4cc(F)ccc4n23)C1 (stereo not given),29.9,24.1%,18.6%,14.1%,16.8%,30.6%,1.87% (active),8.05% (active),1.51% (active),20.2%,14.4,49.9,21,38.1%,24.2%,5.16% (active),68.5,24%,24.2%
O=C(CN1CCOCC1)NNc1ncnc2ccccc12,85.7,89.4%,71.5%,-91% (active),93.9%,111%,13.8%,74.6%,68.3%,90.9%,102,69.3,96.1,–,79.3%,64.7%,89.5,104%,41.6%
CN(C)CCCOc1c2ccccc2nc2c1oc1ccc(Cl)cc12,12.4,12.4%,4.84% (active),1.64% (active),-6.35% (active),-6.15% (active),16.8%,-1.53% (active),-26.7% (active),-20.8% (active),16.4,12.4,17.3,20.5%,-5.97% (active),22%,25.7,3.58% (active),31.2%
COc1ccc(NC(=O)c2sc3nc(-c4cnccn4)cc(-c4cccs4)c3c2N)cc1,87.6,80.8%,52.3%,43.8%,36.4%,49.5%,94.6%,83.5%,71.6%,74.2%,71.7,93.1,82.1,23.1%,86.3%,76.8%,73.7,78.2%,67.8%
O=C(CSc1nc2sc3c(c2c(=O)n1-c1ccc(Cl)cc1)CCCC3)NNC(=O)Nc1ccc(Cl)c(C(F)(F)F)c1,41,32.3%,30.4%,13.3%,34.6%,-15.5% (active),13.5%,6.67% (active),8.77% (active),0.887% (active),27.2,49.4,16,74.9%,29.7%,–,69.4,61%,-34.2% (active)
